Here are results for 68 molecules from the antibiotic and cytotoxicity screens of Wong et al. (2023).

The structures appear in SMILES notation. Screen size: about 39,000 compounds; about 3,300 (8.5%) were called active. Shown is part of a subset that was picked to be rich in actives.

For the experiment, the system named is HepG2. As to the kind of experiment: cytotoxicity call (relative viability < 0.9). Particulars: 10 µM.
Consider `C[C@@H]1CN([C@H](C)CO)C(=O)Cc2cc(NC(=O)Nc3ccc(C(F)(F)F)cc3)ccc2O[C@@H]1CN(C)Cc1ccc(C(=O)O)cc1`, for which the cytotoxicity call was “inactive”. With `C[C@H](CO)N1C[C@H](C)[C@@H](CN(C)C(=O)Nc2cccc3ccccc23)Oc2c(NS(=O)(=O)c3cccs3)cccc2C1=O`, the cytotoxicity call is “inactive”. Take `Cc1ccc(S(=O)(=O)Nc2cccc3c2O[C@@H](CN(C)Cc2ccc(Cl)c(Cl)c2)[C@@H](C)CN([C@H](C)CO)C3=O)cc1`: the cytotoxicity call was “inactive”. Under `C[C@H]1CN([C@@H](C)CO)C(=O)c2cc(NC(=O)Nc3ccc(C(F)(F)F)cc3)ccc2O[C@H]1CN(C)C(=O)Nc1ccc(C(F)(F)F)cc1` stands “inactive”; under `Cc1ccc(S(=O)(=O)N(C)C[C@H]2Oc3cc(C#Cc4ccccc4)ccc3S(=O)(=O)N([C@@H](C)CO)C[C@@H]2C)cc1`, “inactive”; under `O=C(C[C@@H]1C=C[C@@H](NC(=O)C2CCC2)[C@H](CO)O1)NCCCN1CCOCC1`, “inactive”. Under `COc1ccc([Si](C)(C)[C@@H]2[C@@H](CC(=O)N3Cc4ccccc4C[C@H]3CO)O[C@]3(C(=O)N(Cc4ccc(N5C(=O)c6cccc7cccc5c67)cc4)c4ccccc43)[C@H]2C)cc1` stands “inactive”; under `C[C@@H]1CN([C@@H](C)CO)C(=O)c2cccc(NS(C)(=O)=O)c2O[C@@H]1CN(C)Cc1ccc(C(F)(F)F)cc1`, “inactive”.

On to `C[C@H](CO)N1C[C@H](C)[C@H](CN(C)S(=O)(=O)c2ccc(C#N)cc2)Oc2ncc(C#CC(C)(C)O)cc2C1=O`, for which the cytotoxicity call is “inactive”. The same measure for `CC1(C)C[C@@](CCN)(Cc2ccccc2)CCO1`: “inactive”; for `C[C@H](CO)N1C[C@H](C)[C@H](CN(C)C(=O)NC2CCCCC2)OCCCC[C@H](C)Oc2ccc(NC(=O)Nc3ccc(C(F)(F)F)cc3)cc2C1=O`: “active”. Under `COC(=O)C[C@@H]1C(=O)NCCN1C(=O)NS(=O)(=O)c1ccc(C)cc1` stands “inactive”; under `Cc1n[nH]c(C)c1N`, “inactive”.

Regarding `Cc1cn(CCC#N)c2ccccc12`, the cytotoxicity call was “inactive”. For the molecule `C[C@H]1CN([C@@H](C)CO)C(=O)c2cc(NC(=O)Cc3cn(C)c4ccccc34)ccc2O[C@@H]1CN(C)S(C)(=O)=O`, the cytotoxicity call was “inactive”. In the case of `C[C@@H]1CN([C@@H](C)CO)C(=O)Cc2cc(NC(=O)Nc3ccccc3)ccc2O[C@H]1CN(C)Cc1ccc(Cl)c(Cl)c1`, the cytotoxicity call is “inactive”. Under `C[C@H]1CN([C@@H](C)CO)C(=O)c2cccc(NC(=O)c3ccncc3)c2O[C@H]1CN(C)Cc1ccc(C(=O)O)cc1` stands “inactive”; under `C[C@@H]1CN([C@@H](C)CO)C(=O)c2cccc(NC(=O)Nc3ccc(C(F)(F)F)cc3)c2O[C@@H]1CN(C)Cc1ccc(-c2ccccc2)cc1`, “inactive”; under `C[C@@H]1CN([C@@H](C)CO)C(=O)c2cccc(NC(=O)C3CC3)c2O[C@@H]1CN(C)Cc1ccc(Oc2ccccc2)cc1`, “inactive”. Under `C[C@@H]1CN([C@@H](C)CO)C(=O)c2cccc(NC(=O)c3nc4ccccc4s3)c2O[C@@H]1CN(C)CC1CCCCC1` stands “active”. The same measure for `C[C@@H]1CCCCO[C@@H](CN(C)S(=O)(=O)c2ccc(Cl)cc2)[C@@H](C)CN([C@H](C)CO)C(=O)c2cc(NC(=O)C3CCCCC3)ccc2O1`: “inactive”; for `COc1ccccc1CNC(=O)C[C@H]1C[C@H]2c3cc(NC(=O)Nc4ccc(C(F)(F)F)cc4)ccc3O[C@H]2[C@@H](CO)O1`: “inactive”; for `COc1ccc2c3c([nH]c2c1)[C@H](CO)N(CC1CCCC1)C[C@]13CCN(CC1)C(=O)Nc1cccc(c1)F`: “inactive”.

Consider `C[C@H](CO)N1C[C@H](C)[C@H](CN(C)Cc2ccc(C(=O)Nc3ccccc3N)cc2)Oc2ccc(NC(=O)Nc3ccc4c(c3)OCO4)cc2CC1=O`, for which the cytotoxicity call was “inactive”. Under `C[C@H](CO)N1C[C@H](C)[C@H](CN(C)Cc2ccc(Cl)c(Cl)c2)Oc2c(NC(=O)Nc3ccccc3)cccc2C1=O` stands “inactive”. The same measure for `C[C@H]1CN([C@@H](C)CO)S(=O)(=O)c2ccc(-c3cccc(C(=O)N(C)C)c3)cc2O[C@@H]1CN(C)C(=O)Cc1ccccn1`: “inactive”.

For the molecule `C[C@H]1CCCCO[C@@H](CN(C)C(=O)Nc2ccc(C(F)(F)F)cc2)[C@@H](C)CN([C@@H](C)CO)C(=O)c2cc(NS(=O)(=O)c3ccc(F)cc3)ccc2O1`, the cytotoxicity call was “inactive”. As to `CN[C@@H]1[C@@H](O)[C@@H](O[C@@H]2[C@@H](O)[C@H](O[C@H]3OC(CN)=CC[C@H]3N)[C@@H](N)C[C@H]2N)OC[C@]1(C)O`, the cytotoxicity call is “inactive”. The same measure for `COC(=O)[C@@H]1C[C@H](C#N)N[C@@H]1c1ccccn1`: “inactive”; for `C[C@H](CO)N1C[C@H](C)[C@@H](CN(C)C(=O)CN2CCOCC2)Oc2ncc(C3=CCCCC3)cc2C1=O`: “inactive”. The same measure for `COc1cc2c(NC3CCN(C)CC3)nc(N3CCCN(C)CC3)nc2cc1OCCOCCN(C)C`: “inactive”; for `CC(C)CC#Cc1ccc2c(c1)O[C@@H](CN(C)C(=O)c1ccncc1)[C@H](C)CN([C@@H](C)CO)S2(=O)=O`: “inactive”; for `C[C@H](CO)N1C[C@H](C)[C@H](CN(C)Cc2ccc3c(c2)OCO3)OCCCC[C@H](C)Oc2ccc(NC(=O)Nc3ccc4c(c3)OCO4)cc2C1=O`: “active”. `C[C@@H]1CCCCO[C@@H](CN(C)C(=O)c2ccccc2)[C@@H](C)CN([C@@H](C)CO)C(=O)c2cc(NS(=O)(=O)c3ccc(Cl)cc3)ccc2O1`: the cytotoxicity call is “inactive”. As for `COc1ccc(NC(=O)N(C)C[C@@H]2OCc3ccccc3-c3c(n(C)c4ccccc34)C(=O)N([C@@H](C)CO)C[C@@H]2C)cc1`, the cytotoxicity call is “inactive”.

With `O=C(C[C@@H]1CC[C@@H](NC(=O)Cc2ccccn2)[C@@H](CO)O1)NCCc1ccncc1`, the cytotoxicity call is “inactive”. For the molecule `O=C(C[C@H]1C[C@H]2c3cc(NC(=O)NC4CCCC4)ccc3O[C@H]2[C@H](CO)O1)NCc1ccc(-c2ccccc2)cc1`, the cytotoxicity call was “inactive”.

For `C[C@H](CO)N1C[C@H](C)[C@H](CN(C)CC2CC2)OCCCC[C@H](C)Oc2ccc(NC(=O)Nc3ccc4c(c3)OCO4)cc2C1=O`, the cytotoxicity call was “inactive”. The same measure for `COC1=C2C[C@@H](C)C[C@H](OC)[C@H](O)[C@@H](C)/C=C(\C)[C@H](OC(N)=O)[C@@H](OC)/C=C\C=C(/C)C(=O)NC(=CC1=O)C2=O`: “active”; for `Cc1cc(=O)n(CCO)c(=O)[nH]1`: “inactive”.

For `C[C@H](CO)N1C[C@H](C)[C@H](CN(C)S(=O)(=O)c2ccc(F)cc2)Oc2ncc(Br)cc2C1=O`, the cytotoxicity call is “inactive”. The same measure for `COc1ccccc1S(=O)(=O)N(C)C[C@H]1Oc2cc(Br)ccc2S(=O)(=O)N([C@H](C)CO)C[C@H]1C`: “inactive”. Consider `C[C@H](CO)N1C[C@H](C)[C@H](CN(C)S(C)(=O)=O)Oc2ccc(NC(=O)Cc3ccccc3)cc2C1=O`, for which the cytotoxicity call was “inactive”. Under `C[C@H](CO)N1C[C@H](C)[C@H](CN(C)Cc2ccc(Oc3ccccc3)cc2)Oc2ccc(NC(=O)CCCN(C)C)cc2C1=O` stands “active”; under `O=C1CN(S(=O)(=O)Cc2ccccc2)C[C@@H]2[C@@H](c3ccc(C#Cc4ccc(F)cc4)cc3)[C@@H](CO)N12`, “active”; under `C[C@H](CO)N1C[C@H](C)[C@@H](CN(C)CC2CC2)OCCCC[C@H](C)Oc2ccc(NC(=O)Nc3ccccc3)cc2C1=O`, “inactive”. The same measure for `CO[C@H]1CN(C)C(=O)c2cc(NC(=O)Nc3cccc(F)c3)ccc2OC[C@H](C)N(C(=O)Nc2c(C)noc2C)C[C@H]1C`: “inactive”. Under `COc1ccc([N+](=O)[O-])cc1CNCCO` stands “inactive”; under `C[C@@H]1CCCCO[C@H](CN(C)C(=O)Cc2ccccc2)[C@H](C)CN([C@H](C)CO)C(=O)c2cc(NS(=O)(=O)c3ccc(F)cc3)ccc2O1`, “inactive”.

As for `O=c1[nH]c(=S)[nH]nc1O`, the cytotoxicity call is “inactive”.

Regarding `Cc1noc(C)c1S(=O)(=O)Nc1cccc2c1O[C@H](CN(C)S(C)(=O)=O)[C@H](C)CN([C@@H](C)CO)C2=O`, the cytotoxicity call is “inactive”.

For the molecule `C[C@H](CO)N1C[C@H](C)[C@H](CN(C)S(=O)(=O)c2cn(C)cn2)Oc2ccc(NS(=O)(=O)c3ccccc3)cc2C1=O`, the cytotoxicity call was “inactive”. The same measure for `Cc1ccc(S(=O)(=O)N2CCNCC2)cc1`: “inactive”. The same measure for `COc1ccc(CN(C)C[C@@H]2OCCCC[C@@H](C)Oc3ccc(NC(=O)Nc4ccc5c(c4)OCO5)cc3C(=O)N([C@H](C)CO)C[C@@H]2C)cc1`: “inactive”; for `COc1ccccc1CNC(=O)C[C@H]1C[C@H]2c3cc(NC(=O)Cc4ccncc4)ccc3O[C@H]2[C@@H](CO)O1`: “inactive”. On to `NC[C@H]1CCN(c2ccc(Oc3ccccc3)cc2)C1`, for which the cytotoxicity call was “active”. The same measure for `C[C@@H]1CCCCO[C@H](CN(C)CC2CCCCC2)[C@H](C)CN([C@@H](C)CO)C(=O)c2cc(NC(=O)c3ccncc3)ccc2O1`: “inactive”; for `COc1ccc(S(=O)(=O)N(C)C[C@H]2OCCCC[C@H](C)Oc3ccc(NS(C)(=O)=O)cc3C(=O)N([C@H](C)CO)C[C@@H]2C)cc1`: “inactive”. The same measure for `C[C@@H]1CN([C@@H](C)CO)C(=O)Cc2cc(NC(=O)c3ccncc3)ccc2O[C@@H]1CN(C)S(=O)(=O)c1ccccc1`: “active”; for `CC(C)NC(=O)N(C)C[C@H]1Oc2ccc(NC(=O)c3ccncc3)cc2CC(=O)N([C@@H](C)CO)C[C@H]1C`: “inactive”. For `C[C@H](CO)N1C[C@H](C)[C@@H](CN(C)Cc2ccccc2)OCCCC[C@H](C)Oc2ccc(NS(=O)(=O)c3ccc(Cl)cc3)cc2C1=O`, the cytotoxicity call was “inactive”.

On to `C[C@H]1CN([C@@H](C)CO)C(=O)c2cccc(NS(=O)(=O)c3ccc(Cl)cc3)c2O[C@@H]1CN(C)C(=O)Nc1ccc(C(F)(F)F)cc1`, for which the cytotoxicity call was “inactive”. The same measure for `C[C@H](CO)N1C[C@H](C)[C@@H](CN(C)Cc2ccc(-c3ccccc3)cc2)Oc2ccc(NC(=O)Nc3ccccc3)cc2C1=O`: “active”. In the case of `C=CCNC(=O)[C@@H]1[C@H]2C(=O)O[C@H](c3ccccc3)[C@H](c3ccccc3)N2[C@H](c2ccccc2OCCO)[C@@]12C(=O)Nc1ccc(C#CC3=CCCCC3)cc12`, the cytotoxicity call is “inactive”. Under `COc1ccc(NC(=O)Nc2ccc3c(c2)C(=O)N([C@H](C)CO)C[C@@H](C)[C@H](CN(C)S(=O)(=O)c2ccc(OC)cc2)OCCCC[C@@H](C)O3)cc1` stands “active”. Under `C[C@H](CO)N1C[C@H](C)[C@H](CN(C)S(=O)(=O)c2cn(C)cn2)Oc2ccc(NC(=O)Nc3ccccc3)cc2CC1=O` stands “active”; under `O=C(CN1CCOCC1)N[C@@H]1CC[C@@H](CCn2cc(C3CCCC3)nn2)O[C@H]1CO`, “inactive”. Turning to `Cc1cccc(OC[C@H](O)Cn2c(N3CCN(C)CC3)nc3c2c(=O)n(C)c(=O)n3C)c1`, the cytotoxicity call is “inactive”.
